Screening data from PubChem.
phage Ecoli inh: E. coli growth loss with phage present | growth absorbance | inhibition, % at 11.9 µM | 360,000 tested, 0.26% active | AID 651602; in the data active means inhibition above about 11%
AddAB inh: less growth of phage-infected E. coli with AddAB; E. coli expressing H. pylori AddAB, absorbance growth; inhibition, % at 11.9 µM; 330,000 tested, 0.29% active; AID 435030; in the data active means inhibition above about 12%;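 further: 0% = vehicle wells of infected cells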
E coli growth-1: blocks Escherichia coli growth; OD600, 23 h; hits give low values; OD600 absorbance (no concentration beside the values); 330,000 tested, 0.21% active; AID 1053175;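 active means OD600 absorbance below the run mean of sample wells minus 3.6 SD, in any replicate, cut at about 0.56 in these data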
Tat transport: inhibitors of E. coli Tat protein transport; E. coli MC4100 TorA-mCherry Tat export, fluorescence; inhibition, % at 10 µM; 340,000 tested, 0.036% active; AID 488895;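 active means mean replicate inhibition at least 50% and at least half of replicates individually reaching 50%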;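 further: exported cargo escapes ClpAP degradation while cytoplasmic cargo is degraded and loses fluorescence; 0% = median of neutral control wells and 100% = median of NaSCN control wells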
E coli growth-2: bacterial growth inhibition, counter-screen for AddAB inhibitors; E. coli V3065 growth, OD600 absorbance, 18 h; inhibition, % at 11.9 µM; 330,000 tested, 0.27% active;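 active means inhibition above the campaign's mean inhibition across all tested compounds plus 3 SD, cut at about 9.9% in these data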;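 further: uninfected addAB+ strain grown without phage in ampicillin broth; 0% = DMSO wells and 100% = ciprofloxacin 0.95 µg/ml wells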
AddAB confirm: confirmation screen: growth loss of phage-infected E. coli expressing H. pylori AddAB; shares compounds with AddAB inh; E. coli V3065 expressing H. pylori AddAB, T4 phage, OD; T4 phage with gene 2 nonsense mutations; inhibition, % at 11.9 µM; 880 tested, 64% active; AID 488942;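 active means mean inhibition above a set limit taken from the earlier primary screen, cut at about 13% in these data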;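 further: higher means less bacterial growth since AddAB block lets phage replicate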
RecBCD counter: AddAB counter-screen: growth loss of RecBCD+ E. coli infected with mutant T4 phage. shares compounds with AddAB inh. E. coli V66 + mutant T4 phage, OD growth. inhibition, % at 11.9 µM. 880 tested, 73% active. AID 488955;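 active means mean inhibition above the mean of solvent-only control wells plus 3 SD, cut at about 4% in these data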;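 further: optical density read after an 18 h incubation at 37 °C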
Bact viability: reduces bacterial viability, AddAB inhibitor counter-screen; shares compounds with AddAB inh; absorbance (AddAB counterscreen); inhibition, % at 11.9 µM; 880 tested, 35% active; AID 488956; in the data active means inhibition above about 25%
* marks the source's active call; other numbers are inactive results; i = inactive; . = no result given. Shown are actives, neighbours in structure and some others; about 0.51% of the full set was active somewhere.

SMILES	phage Ecoli inh	AddAB inh	E coli growth-1	Tat transport	E coli growth-2	AddAB confirm	RecBCD counter	Bact viability
N#Cc1c(NC(=O)c2ccc([N+](=O)[O-])o2)sc2c1CCC2	4.6	16.0*	0.538	0.8	10.9*	64.0*	7.3*	18.6
COc1ccccc1NC(=O)c1ccc([N+](=O)[O-])o1	9.3	30.3*	0.494*	.	23.9*	98.0*	13.5*	43.2*
O=C(NC(=S)NNC(=O)c1ccccc1O)c1ccco1	5.7	14.2*	0.373*	-1.4	2.5	16.6*	17.3*	37.2*
CCCn1c(NC(=O)c2ccc([N+](=O)[O-])o2)nc2ccccc21	10.5	15.0*	0.632	-5.2	8.1	58.5*	4.7*	15.2
O=C(NCc1ccccc1)C1=CC(c2csc3ccccc23)CC(OCCCCO)O1 (configuration not stated)	.	.	0.678	.	.	.	.	.
NC1=NCC(CC2CCCCC2)N1CCc1cc(C(F)(F)F)cc(C(F)(F)F)c1 (configuration not stated)	.	.	0.5	.	.	.	.	.
Cc1ccc(C2C3C(=O)N(C)C(=O)C3C3C(=O)Nc4ccccc4C(=O)N32)cc1 (configuration not stated)	.	.	0.689	.	.	.	.	.
CCC(=O)NC(c1ccc(C)cc1)c1cc(Cl)c2cccnc2c1O (configuration not stated)	.	20.8*	.	-11.0	24.8*	16.4*	16.9*	14.0
O=C(COc1ccc([N+](=O)[O-])cc1)NNC(=S)NC(=O)c1ccc(Br)cc1	-4.1	98.2*	0.586	-13.3	95.8*	-2.0	-0.3	3.4
CCOc1ccc(Cn2cc(F)c(=O)[nH]c2=O)cc1	2.5	1.6	0.647	-8.8	1.0	.	.	.
NC(=O)c1oc2ccccc2c1NC(=O)c1ccc(F)cc1	2.5	-1.1	0.71	-4.7	0.2	.	.	.
CCn1cc(C(=O)NN)c(=O)c2cc(F)c(N3CCN(C)CC3)cc21	2.5	17.9*	0.551	-2.7	15.8*	47.3*	-0.6	29.1*
CC(=O)NN1C(=O)c2ccccc2NC1c1cccc([N+](=O)[O-])c1 (configuration not stated)	2.5	0.8	0.655	4.2	0.5	.	.	.
Cc1nc2ccc(Cc3ccc4nc(C)[nH]c4c3)cc2[nH]1	8.1	15.9*	0.683	2.2	8.6	7.6	5.8*	4.7
CCOc1cc(C2Nc3cccc4cccc(c34)N2)ccc1O	.	4.5	0.675	2.0	-1.5	.	.	.
COc1ccc(NC(=O)CSc2nc3ncccc3[nH]2)cc1OC	5.5	12.5*	0.703	-9.3	3.3	-2.2	3.8	0.6
CCCC(=O)NC(c1ccccc1OC)c1ccc2cccnc2c1O (configuration not stated)	.	33.9*	0.571	-6.1	31.2*	29.7*	26.3*	23.9
COc1cccc(C=Nn2cnc3cc(C)c(C)cc32)c1OC	.	.	0.687	.	.	.	.	.
CCN1/C(=C/C=C/c2sc3ccccc3[n+]2CC)Sc2ccccc21	.	12.6*	.	i	9.3	61.4*	9.1*	14.2
O=[N+]([O-])c1ccc(C=NNc2cc(Cl)nc(-c3ccccc3)n2)cc1	.	.	0.706	.	.	.	.	.
CCCCCCCCn1ccc(=N)cc1	2.5	13.1*	0.611	-5.7	10.1*	-2.9	-0.1	-1.8
O=C(CSc1ccc(-c2ccccn2)nn1)Nc1ccc(F)c(F)c1	8.2	13.8*	0.691	17.0	14.2*	6.6	9.7*	7.1
O=C(NCCCn1ccnc1)C(=O)NCC(c1cccnc1)N1CCN(c2ccccc2)CC1 (configuration not stated)	0.8	96.9*	0.741	-2.9	97.5*	-4.5	0.2	-0.4
O=C1NC(Cc2ccccc2)CO1 (configuration not stated)	.	.	0.689	.	.	.	.	.
NC1CCN(c2nc3c(cc2F)c(=O)c(C(=O)O)cn3-c2ccc(F)cc2F)C1 (configuration not stated)	101.1*	100.7*	0.0705*	71.6*	102.1*	96.9*	99.8*	100.0*
SMILES	phage Ecoli inh	AddAB inh	E coli growth-1	Tat transport	E coli growth-2	AddAB confirm	RecBCD counter	Bact viability
Cc1ccc(-c2oc3ccccc3c(=O)c2O)cc1	4.2	13.5*	0.718	6.0	12.6*	14.3*	13.7*	10.2
COc1ccc(-c2c(C)n([O-])c(C)c(C)[n+]2=O)cc1OC	-1.3	1.2	0.693	4.3	0.4	.	.	.
COc1cc(F)c(C2=CC(=O)CC(c3ccc(Cl)cc3)C2)cc1F (configuration not stated)	.	.	0.69	.	.	.	.	.
COCCN=c1scc(-c2ccco2)n1/N=C/c1ccc(O)c(O)c1O	8.6	8.6	.	11.5	4.6	.	.	.
Cn1ccnc1SCC(=O)c1ccc(Cl)cc1	-0.9	82.1*	0.683	-2.6	35.4*	-0.2	-0.5	-4.6
O=C(Nc1nc(-c2cccs2)c(C(=O)C(F)(F)F)s1)c1ccccc1	3.3	6.8	0.693	16.2	3.3	.	.	.
O=C(OCc1nnc(-c2ccccc2)o1)c1ccc([N+](=O)[O-])o1	6.1	1.4	0.659	-2.0	2.7	.	.	.
O=C(CCC1CCCCC1)NCCN1C2=NCC(Cc3ccc(O)cc3)N2CC1Cc1ccc(O)cc1 (configuration not stated)	.	.	0.662	.	.	.	.	.
O=[N+]([O-])c1cc(-c2ncccn2)cs1	9.6	16.9*	0.597	-0.9	13.1*	100.0*	8.6*	26.6*
CCOc1ccc(NC(=S)N2CCn3c(nc4ccccc43)C2)cc1	.	20.8*	.	.	13.3*	28.3*	19.1*	24.2
COc1cc(CN2CCCCCC2)cc(OC)c1OC	1.9	3.4	0.673	2.2	0.0	.	.	.
O=C(Nc1cccc(NC(=O)c2ccccc2Cl)c1)c1ccc([N+](=O)[O-])o1	9.2	13.5*	.	-23.7	10.7*	83.8*	5.5*	21.2
O=C(NCc1nc2ccccc2[nH]1)C1=CC(c2ccc(Br)cc2)CC(OCCCCO)O1 (configuration not stated)	.	.	0.685	.	.	.	.	.
CCOc1ccc(NC(=O)Nc2cc(OCC(F)(F)F)cc(OCC(F)(F)F)c2)cc1	2.0	2.0	0.699	7.0	-1.4	.	.	.
CC1NC(=O)[C@@]2(C)C(c3ccccc3)C3COc4ccc(Cl)cc4C3N2C1=O (some centres not stated)	.	.	0.705	.	.	.	.	.
